Assay results reported in the supplement of paper PMC7411640.
Structures can show the parent of a compound that is named as a salt.

These compounds were tested on MDA-MB-468 (assay: phospho-S6 immunofluorescence (DAPI-normalised), per-plate z-score; higher = higher phospho-S6 signal (less pathway suppression)). Details: co-treatment: lapatinib 1 uM; 24 h.
Procedure: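 GPCR-targeted compound library (MedChemExpress HY-L006) tested on MDA-MB-468 PTEN-null TNBC cells in 384-well plates at 0.1, 1 or 10 uM, combined with vehicle, GDC0941 450 nM or lapatinib 1 uM, for 24 h. Phospho-S6 (S240/244) immunofluorescence normalised to DAPI and expressed as a per-plate z-score; values are the mean of biological triplicates.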
`CCCc1nc2c(C)cc(-c3nc4ccccc4n3C)cc2n1Cc1ccc(-c2ccccc2C(=O)O)cc1` [Telmisartan] (compound 10 µM) was tested, and the “phospho-S6 immunofluorescence (z-score)” value was 1.6. For `CC1CCN(CC[C@H]2CCCN2S(=O)(=O)c2cccc(O)c2)CC1` (compound 10 µM), the “phospho-S6 immunofluorescence (z-score)” value was 0.2. For `COc1ccc2[nH]cc(CCNC(C)=O)c2c1` [Melatonin] (compound 10 µM), the “phospho-S6 immunofluorescence (z-score)” value was 0.24. For `CC(=O)Oc1cc2c(s1)CCN(C(C(=O)C1CC1)c1ccccc1F)C2` (stereo not given) [Prasugrel] (compound 10 µM), the “phospho-S6 immunofluorescence (z-score)” value was 1.92. For `CCn1c(=O)c2c(nc(/C=C/c3ccc(OC)c(OC)c3)n2C)n(CC)c1=O` [Istradefylline] (compound 10 µM), the “phospho-S6 immunofluorescence (z-score)” value was 0.09. `CC(C)NCC(O)COc1ccc(CCOCC2CC2)cc1` (stereo not given) [Betaxolol (hydrochloride)] (compound 10 µM) was tested, and the “phospho-S6 immunofluorescence (z-score)” value was 0.07. `CC[C@@H]1C(=O)OC[C@@H]1Cc1cncn1C` [Pilocarpine (Hydrochloride)] (compound 10 µM) was tested, and the “phospho-S6 immunofluorescence (z-score)” value was -0.13. `CC(=O)OCC(=O)[C@@]12N=C(C)O[C@@H]1C[C@H]1[C@@H]3CCC4=CC(=O)C=C[C@]4(C)[C@H]3[C@@H](O)C[C@@]12C` [Deflazacort] (compound 10 µM) was tested, and the “phospho-S6 immunofluorescence (z-score)” value was -0.57. In the case of `CC1(C)O[C@@H]2[C@@H](CO[C@@]3(COS(N)(=O)=O)OC(C)(C)O[C@@H]23)O1` [Topiramate] (compound 10 µM), the “phospho-S6 immunofluorescence (z-score)” value was 0.19. For `O=C(Nc1cccc(Cl)c1)c1ccccn1` (compound 10 µM), the “phospho-S6 immunofluorescence (z-score)” value was 0.72. With `CN1CCN(C2=Nc3cc(Cl)ccc3Nc3ccccc32)CC1` [Clozapine] (compound 10 µM) the “phospho-S6 immunofluorescence (z-score)” value was -0.32. In the case of `CCOC(=O)c1ccc(-n2cc(Cc3cnc(OCC)nc3)c(=O)nc2SCc2ccc(F)cc2)cc1` (compound 10 µM), the “phospho-S6 immunofluorescence (z-score)” value was -3.79. With `O=C(c1ccc(F)cc1)N1CCC[C@H](c2nc(-c3ccc(F)cc3)no2)C1` (compound 10 µM) the “phospho-S6 immunofluorescence (z-score)” value was -3.29. `NC1=NCC2c3ccccc3Cc3ccccc3N12` (stereo not given) [Epinastine] (compound 10 µM) was tested, and the “phospho-S6 immunofluorescence (z-score)” value was -0.81. In the case of `C=CCN1CCCC1CNC(=O)c1cc(S(N)(=O)=O)cc(OC)c1OC` (stereo not given) [Veralipride] (compound 10 µM), the “phospho-S6 immunofluorescence (z-score)” value was 1.05. In the case of `CCCN(CCC)CCc1cccc2c1CC(=O)N2` [Ropinirole (hydrochloride)] (compound 10 µM), the “phospho-S6 immunofluorescence (z-score)” value was 1.04. In the case of `O=C(Nc1cccc2c(=O)cc(-c3nnn[nH]3)oc12)c1ccc(OCCCCc2ccccc2)cc1` [Pranlukast (hemihydrate)] (compound 10 µM), the “phospho-S6 immunofluorescence (z-score)” value was 1.07. For `COc1nc(C)cnc1NS(=O)(=O)c1cccnc1-c1ccc(-c2nnco2)cc1` [Zibotentan] (compound 10 µM), the “phospho-S6 immunofluorescence (z-score)” value was -0.19. In the case of `Clc1ccc2nsnc2c1NC1=NCCN1` [Tizanidine (hydrochloride)] (compound 10 µM), the “phospho-S6 immunofluorescence (z-score)” value was -0.07. `CN1[C@@H]2CC[C@H]1C[C@@H](OC(=O)c1c[nH]c3ccccc13)C2` [Tropisetron (Hydrochloride)] (compound 10 µM) was tested, and the “phospho-S6 immunofluorescence (z-score)” value was -0.2. `O=C(NC(Cc1cc(=O)[nH]c2ccccc12)C(=O)O)c1ccc(Cl)cc1` (stereo not given) [Rebamipide] (compound 10 µM) was tested, and the “phospho-S6 immunofluorescence (z-score)” value was 1.1. In the case of `CNS(=O)(=O)Cc1ccc2[nH]cc(CCN(C)C)c2c1` [Sumatriptan (succinate)] (compound 10 µM), the “phospho-S6 immunofluorescence (z-score)” value was 0.48. With `COc1ccccc1Oc1c(NS(=O)(=O)c2ccc(C)cn2)nc(-c2ccncc2)nc1OC` [Avosentan] (compound 10 µM) the “phospho-S6 immunofluorescence (z-score)” value was -0.67. With `COc1cccc(CCc2ccccc2OCC(CN(C)C)OC(=O)CCC(=O)O)c1` (stereo not given) [Sarpogrelate (hydrochloride)] (compound 10 µM) the “phospho-S6 immunofluorescence (z-score)” value was -0.51. `O=C(CCCN1CCC(O)(c2ccc(Cl)cc2)CC1)c1ccc(F)cc1` [Haloperidol] (compound 10 µM) was tested, and the “phospho-S6 immunofluorescence (z-score)” value was -0.01. In the case of `CCOc1cc(N)c(Cl)cc1C(=O)NCC1CN(Cc2ccc(F)cc2)CCO1` (stereo not given) [Mosapride (citrate)] (compound 10 µM), the “phospho-S6 immunofluorescence (z-score)” value was 0.46. In the case of `CC(C)(Cc1ccc2ccccc2c1)NC[C@@H](O)COc1cccc(Cl)c1C#N` [NPS-2143 (hydrochloride)] (compound 10 µM), the “phospho-S6 immunofluorescence (z-score)” value was -12.2. In the case of `CN(C)[C@@H]1CCc2[nH]c3ccc(NC(=O)c4ccc(F)cc4)cc3c2C1` (compound 10 µM), the “phospho-S6 immunofluorescence (z-score)” value was -1.38. For `NCCc1c[nH]cn1` [Histamine] (compound 10 µM), the “phospho-S6 immunofluorescence (z-score)” value was 1.34. In the case of `CCCCC[C@H](O)/C=C/[C@H]1[C@H](O)CC(=O)[C@@H]1CCCCCCC(=O)O` [Prostaglandin E1] (compound 10 µM), the “phospho-S6 immunofluorescence (z-score)” value was 1.48.
